Counter-ions that a name gives are not always drawn.

This assay concerns Neuro-2a. Description: neurite formation score, plate-normalized to DMSO control mean 5.04 (score (0-8 scale)); higher = more or longer neurites. Conditions: 1 µM. As for the experimental part: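 Neuro-2a mouse neuroblastoma cells in PLL-coated 96-well plates were pre-treated for 1 h in DMEM(+) with each kinase inhibitor at 1 µM, then switched to serum-free DMEM(-) with inhibitor to induce neurite outgrowth and fixed about 2-3 h later. Three blinded observers scored neurite formation from 0 (no neurites) to 8 (long neurites on almost all cells).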
As for `CC(=O)Nc1cccc(-n2c(=O)n(C3CC3)c(=O)c3c(Nc4ccc(I)cc4F)n(C)c(=O)c(C)c32)c1`, the neurite formation score is 3.57. The figure for `C#Cc1cccc(Nc2ncnc3cc(OC)c(OCCCCCCC(=O)NO)cc23)c1` is 4.36. Regarding `O=C1NC(=O)/C(=C\c2ccc3nccnc3c2)S1`, the neurite formation score amounted to 4.14. The compound `CN(C)C(=O)c1cc2cnc(Nc3ccc(N4CCNCC4)cn3)nc2n1C1CCCC1` had a neurite formation score of 4.96. `FC(F)(F)c1ccc(CNc2ccc(Cc3c[nH]c4ncccc34)cn2)cc1` came in with a neurite formation score of 3.54. For the compound `COc1cc2ncnc(Sc3nnc(C)s3)c2cc1OC`, the neurite formation score stood at 4.96. `COc1cc2ncnc(Nc3cccc(Br)c3)c2cc1OC` showed a neurite formation score of 4.14.

Take `COc1cc(C(=O)NC2CCN(C)CC2)ccc1Nc1ncc2c(n1)N(C1CCCC1)CC(F)(F)C(=O)N2C`: the neurite formation score is 4.29. With `COCCOc1ccc2c(c1)ncn2-c1ccc2cccc(N3CCC(N)CC3)c2n1`, the neurite formation score is 4.88. In turn, `Cc1ncc(CCCN(C)C)cc1Nc1ncc2c(n1)-c1ccc(C(F)(F)F)cc1NC(=S)C2` gave a neurite formation score of 5.29. Turning to `Oc1cccc(-c2nc(N3CCOCC3)c3oc4ncccc4c3n2)c1` [PI-103 Hydrochloride], the neurite formation score stood at 4.69. Consider `CCCCCCCCCCCCCCCc1cccc(O)c1C(=O)O` [Anacardic acid], for which the neurite formation score stood at 4.02. The figure for `CNC(=O)c1ccccc1Sc1ccc2c(/C=C/c3ccccn3)n[nH]c2c1` is 3.57. On to `Cc1nc(N)sc1-c1ccnc(Nc2ccc(N3CCOCC3)cc2)n1`, for which the neurite formation score amounted to 4.69. As to `COc1cc(Nc2ncc(F)c(Nc3ccc4c(n3)NC(=O)C(C)(C)O4)n2)cc(OC)c1OC` [R406 (free base)], the neurite formation score turned out to be 3.9.

As for `NC(=O)Nc1cc(-c2cccc(F)c2)sc1C(=O)N[C@H]1CCCNC1`, the neurite formation score was -0.431. As for `CNC(=O)c1cc(Oc2ccc(NC(=O)c3cccc(C(F)(F)F)c3)cc2)ccn1`, the neurite formation score is 3.57. As to `CNC(=O)c1c(F)cccc1Nc1nc(Nc2cc3c(cc2OC)CCN3C(=O)CN(C)C)nc2[nH]ccc12`, the neurite formation score came to 4.96. The compound `Cc1[nH]c(/C=C2\C(=O)Nc3ccc(S(=O)(=O)Cc4c(Cl)cccc4Cl)cc32)c(C)c1C(=O)N1CCC[C@@H]1CN1CCCC1` showed a neurite formation score of 3.91. `C[C@@H](Oc1cc(-n2cnc3ccc(CN4CCN(C)CC4)cc32)sc1C(N)=O)c1ccccc1C(F)(F)F` registered a neurite formation score of 4.29.

For `Cc1cnc(NC(=O)Nc2cc(Br)c(C)cc2OC[C@@H]2CNCCO2)cn1`, the neurite formation score stood at 4.96. As to `CN1CCN(c2ccc3nc(-c4c(N)c5c(F)cccc5[nH]c4=O)[nH]c3c2)CC1` [Dovitinib (TKI-258, CHIR-258)], the neurite formation score stood at 4.88. The compound `CN(c1ccccc1CNc1nc(Nc2ccc3c(c2)CC(=O)N3)ncc1C(F)(F)F)S(C)(=O)=O` gave a neurite formation score of 4.29. `Clc1ccc(Nc2nnc(Cc3ccncc3)c3ccccc23)cc1` [Vatalanib (PTK787) 2HCl] gave a neurite formation score of 3.91.

In turn, `C[C@@H]1CN(CC(=O)Nc2ccc3c(c2)Cc2cccc(-c4cc(=O)cc(N5CCOCC5)o4)c2S3)C[C@H](C)O1` displayed a neurite formation score of 3.9. `Clc1ccc(C2(c3ccc(-c4cn[nH]c4)cc3)CCNCC2)cc1` registered a neurite formation score of 5.24. The figure for `CN1CCN(c2nc(C3=C(c4c[nH]c5ccccc45)C(=O)NC3=O)c3ccccc3n2)CC1` [Sotrastaurin (AEB071)] is 5.96. Turning to `CC(C)(C)c1nc2c3cc[nH]c(=O)c3c3cc(F)ccc3c2[nH]1` [Pyridone 6], the neurite formation score was found to be 3.69. For `COc1cc(Nc2ncc3c(n2)-c2ccc(Cl)cc2C(c2c(F)cccc2OC)=NC3)ccc1C(=O)O` [MLN8237 (Alisertib)], the neurite formation score is 4.36. In the case of `CNC(=O)c1cc(Oc2ccc3nc(N[C@@H]4CCCC[C@H]4O)sc3c2)ccn1`, the neurite formation score was 3.21. Compound `COc1cc(Nc2ncc(F)c(Nc3ccc4c(n3)N(COP(=O)(O)O)C(=O)C(C)(C)O4)n2)cc(OC)c1OC` [Fostamatinib (R788)] had a neurite formation score of 4.8. `S=C(NCc1ccc2c(c1)OCO2)N1CCN(c2ncnc3c2oc2ccccc23)CC1` [Amuvatinib (MP-470, HPK 56)] gave a neurite formation score of 4.69. As for `O=C1NC(=O)C(=Cc2ccc(-c3ccc(F)cc3)o2)S1` (stereo in doubt), the neurite formation score was 4.54.

Consider `Cc1nc(NC(=O)N2CCC[C@H]2C(N)=O)sc1-c1ccnc(C(C)(C)C(F)(F)F)c1`, for which the neurite formation score was found to be 5.24.

Regarding `COc1cc(Nc2ncc(F)c(Nc3ccc4c(n3)NC(=O)C(C)(C)O4)n2)cc(OC)c1OC`, the neurite formation score is 5.63. The compound `O=C(NC1CCNCC1)c1n[nH]cc1NC(=O)c1c(Cl)cccc1Cl` returned a neurite formation score of 5.57. For the compound `O=C(O)c1ccc(Nc2ncc3c(n2)-c2ccc(Cl)cc2C(c2c(F)cccc2F)=NC3)cc1`, the neurite formation score came to 3.47. Turning to `O=C(Nc1cc(C(F)(F)F)cc(C(F)(F)F)c1)c1cc(Cl)ccc1O`, the neurite formation score was 2.8. The figure for `Nc1nc(N)c(N=O)c(OCC2CCCCC2)n1` is 4.57; for `CSc1cccc(Nc2ncc3cc(-c4c(Cl)cccc4Cl)c(=O)n(C)c3n2)c1` it is 0.626.

The values above are taken from the supplement of paper PMC8047044.
